The campaign covered roughly 48,000 compounds. About 13,000 (27%) showed an effect of 50% or more. This is one part of the list.
Tested on: Wolbachia pipientis
Test: Anti-Wolbachia Cell-Based Screen
Type: functional
Set-up: scale not given: in the data most compounds retested in dose-response had high values
Conditions: 5 µM

Row | Compound | Percent Effect
1 | Cn1cc(C(=O)CC2CCCN2C(=O)c2n[nH]c3ccccc23)cn1 (stereo not drawn) | -3.127%
2 | CCCC(=O)N(CC)C(c1cccnc1)c1ccc2c(c1)CCO2 (stereo not drawn) | -14.24%
3 | CCc1nccc(CN2CCCC(c3nn(C)c(=O)n3CC)C2)n1 (stereo not drawn) | 16.29%
4 | CC1COCCN1C(=O)COc1ccc(Oc2ccccn2)cc1 (stereo not drawn) | 102.9%
5 | CCC(Oc1ccc(N(C)S(C)(=O)=O)cc1)C(N)=O (stereo not drawn) | 16.67%
6 | O=C(c1cc(COc2ccc3c(c2)OCO3)[nH]n1)N1CCCC1 | -5.101%
7 | OCCN1CCN(Cc2cn(-c3ccccc3)nn2)CC1 | -6.326%
8 | O=C(Nc1ccc(CN2CCOCC2)cc1)c1nccn2ccnc12 | -3.19%
9 | O=C(NCCN1CCOCC1)c1ccc(-n2ccc3ccccc32)s1 | -14.37%
10 | O=C(CN1CCc2cncnc2C1)NC(C1CC1)C1CC1 | 0.03163%
11 | CC(C)CC(=O)N1CCCn2cnc(CN3CCCC3=O)c2C1 | 1.077%
12 | Cl.c1cnc(N2CCCC(NCc3ccc(-n4ccnc4)cc3)C2)nc1 (stereo not drawn) | 24.04%
13 | O=C1CN(Cc2cn(C3CCN(C4CSCCSC4)CC3)nn2)CCN1 | 9.418%
14 | O=C(c1ccc(C2CCCN2)s1)N1CC=CC1 (stereo not drawn) | 0.32%
15 | O=C1CSc2ccc(C(=O)N3CCCC(n4ccnc4)C3)cc2N1 (stereo not drawn) | 1.64%
16 | O=C(Cn1cccnc1=O)NCC1Cc2ccccc2O1 (stereo not drawn) | -8.588%
17 | CCOc1cc(NC(=O)N(C)Cc2ncnn2C)ccc1C | -12.81%
18 | N#Cc1ccc(CNc2ncc(C#N)cc2Cl)cc1 | 12.93%
19 | CCn1cc(NC(=O)NCCc2ccc3c(c2)OCO3)cn1 | 124.8%
20 | Cc1ccsc1C(=O)NC1CCS(=O)(=O)c2ccccc21 (stereo not drawn) | 9%
21 | N#Cc1cn[nH]c1NCc1cc(Cl)cc(Cl)c1O | 77.61%
22 | CN(C)S(=O)(=O)N1CCN(C(=O)c2ccc3ccn(C)c3c2)CC1 | 5.412%
23 | CC(C)c1nc(C2CCCN2CC(=O)Nc2nncs2)no1 (stereo not drawn) | -0.6487%
24 | Cc1nc(CN2CCOC(CN(C)c3cccnn3)C2)cs1 (stereo not drawn) | 1.717%
25 | CNC(=O)COc1c(F)cc(Br)cc1C(C)=O | 112.4%

Row | Compound | Percent Effect
26 | Cc1nc(CN2CCCC(N(C)Cc3nnsc3Cl)C2)no1 (stereo not drawn) | -2.376%
27 | CSC(C)C(=O)N1CCCN(Cc2cscn2)CC1 (stereo not drawn) | -14.88%
28 | CCOC(=O)c1nc(CN2CCC(NC(=O)C(C)C)CC2)cs1 | -9.152%
29 | COCC1CN(C(=O)C2=CCCCC2)Cc2cnn(CC3CC3)c21 (stereo not drawn) | 3.854%
30 | Cc1cnn(CCNCc2nc(-c3ccccc3Cl)no2)c1 | -13.51%
31 | CC(C)(C)c1cc(NC(=O)CN2CCCCC2Cn2cncn2)on1 (stereo not drawn) | -6.385%
32 | COc1cccc(N2CCC(CNc3cc(C)nc4ncnn34)C2)c1 (stereo not drawn) | -5.133%
33 | Cc1noc(C)c1-c1cnc(CC2CCN(C(=O)c3cc[nH]n3)C2)cn1 (stereo not drawn) | -12.99%
34 | O=C(NCC1(O)CCSC1)c1ccn(-c2ccccc2F)n1 (stereo not drawn) | -10.8%
35 | NC(=O)N1CCCC1COC(=O)c1ccc(F)cc1Br (stereo not drawn) | -14.4%
36 | Cc1cnc(N2CCC3(CC2)CC3CN(C)Cc2cccnc2)nc1.O=C(O)C(F)(F)F.O=C(O)C(F)(F)F (stereo not drawn) | 2.289%
37 | CN(CCc1noc(C2CC2)n1)C(=O)CCc1cc2n(n1)CCCNC2 | 5.558%
38 | CC(C)C(=O)N1CCC(C)(c2cc(O)[nH]n2)CC1 | 136.2%
39 | Cc1cccc(CN2CCC3(CCCN(C(=O)N4CCCC4)C3)C2=O)n1.O=C(O)C(F)(F)F (stereo not drawn) | -13.65%
40 | O=C(O)C1CCN(c2nc3c(-c4ccccc4F)csc3c(=O)[nH]2)CC1 | -3.996%
41 | CCCn1cc(C(=O)NC(CC(=O)O)c2ccccc2F)c(C)n1 (stereo not drawn) | -6.071%
42 | O=C(CCn1cnnn1)N1CCCC(CO)(CCCc2ccccc2)C1 (stereo not drawn) | 2.487%
43 | Cc1nccn1C1CCCN(C(=O)Cc2cn3ccccc3n2)C1 (stereo not drawn) | 129.5%
44 | O=C(Cc1ccc2c(c1)OCC2)Nc1nc[nH]n1 | 104.4%
45 | CCSCc1ccnc(NC(=O)C2CCCO2)c1 (stereo not drawn) | 2.987%
46 | COC(=O)[C@H](C)NC(=O)Cc1c(C)nc2c(c1C)c(=O)[nH]n2C | -6.613%
47 | CNCC(=O)N1CCC(c2ccnc(Nc3ccc(C)cn3)n2)C1.Cl (stereo not drawn) | -6.427%
48 | CN(C)C(=O)N1CC[C@]2(O)CCN(C(=O)c3ccc(C#N)nc3)C[C@@H]2C1 | 0.1052%
49 | COCC(=O)N1CCCC1c1ccnc(Nc2cnccn2)n1 (stereo not drawn) | -7.486%
50 | COCCNC(=O)Cn1c(-c2ccco2)cc2cccnc21 | 97.97%

Row | Compound | Percent Effect
51 | COc1c(C)cnc(CNC(=O)c2cnc3onc(C)c3c2)c1C | 104.5%
52 | Cc1cc(C)n(NC(=O)c2ccccc2C)c(=O)c1 | 92.68%
53 | O=C(c1cnccn1)N1C[C@@H]2CC[C@H](C1)N(C(=O)CCc1ccsc1)C2 | 0.0629%
54 | O=C(O)C(F)(F)F.O=C1CO[C@@H]2CN(CC3CCOC3)C[C@H]2N1Cc1cccc(F)c1 (stereo partly drawn) | 18.32%
55 | Cc1ccc(CN2Cc3nnn(C)c3C(COCC3CC3)C2)o1.O=C(O)C(F)(F)F (stereo not drawn) | 1.722%
56 | Cc1nc2n(n1)CC(NCc1nc(-c3cccnc3)no1)CC2 (stereo not drawn) | -5.692%
57 | Cc1cnn(CCCOc2ccc3c(c2)OCO3)c1 | -11.3%
58 | CCc1nc(C)sc1CN1C[C@@H](C)[C@@](C)(O)C1 | 98.2%
59 | CCS(=O)(=O)N1CCCn2cnc(COc3cccnc3)c2C1.O=C(O)C(F)(F)F | 90.76%
60 | CS(=O)(=O)NCc1cc2n(n1)CCCN(Cc1cc3ccccc3o1)C2 | 0.8182%
61 | O=C1Nc2ccccc2C1C1CCN(C(=O)C2CC2)CC1 (stereo not drawn) | -3.481%
62 | COc1ncccc1C(=O)N1CC(c2nc(-c3cccs3)no2)C1 | 5.63%
63 | CC(C)=CCN1C[C@H]2CC[C@@H]1CN(Cc1coc(C)n1)C2 | -7.778%
64 | N#CCC(=O)NCc1nnc2n1CCN(Cc1ccsc1)C2 | -8.086%
65 | COc1ccc(CN2CCO[C@H]3CN(C(C)=O)CC[C@H]3C2=O)cc1 | -1.641%
66 | CCS(=O)(=O)CCNC(=O)[C@@]12CNC[C@@H]1CN(C1CCCC1)C2 | 17.06%
67 | O=C(NCCNC(=O)C1CC1)c1cnc(-c2ccccc2)nc1 | 15.61%
68 | CCn1c(CC2CCN(C(=O)c3cc(C(C)C)n[nH]3)CC2)n[nH]c1=O | -9.861%
69 | CS(=O)(=O)NC1CCc2[nH]c(=O)ccc2C1 (stereo not drawn) | 99.95%
70 | CN(Cc1ccccn1)C(=O)CC1CCOc2ccccc21 (stereo not drawn) | -4.334%
71 | Cc1ccccc1C(CC(=O)NCC(N)=O)c1ccccc1 (stereo not drawn) | -4.865%
72 | Cn1ccnc1-c1cccc(NC(=O)NCCCO)c1 | -3.437%
73 | CNc1ccc(CC2CCCN(C(=O)c3scnc3C)C2)nn1 (stereo not drawn) | 109.5%
74 | O=C(c1cnc(C2CC2)nc1)N1CCCC(c2nccs2)C1 (stereo not drawn) | 70.5%
75 | CS(=O)(=O)N1CC(c2ccnc(Nc3ccccn3)n2)C1 | 102.3%

Row | Compound | Percent Effect
76 | COC(=O)CCC(=O)N1CCc2nc(C(=O)N3CCCCC3)sc2CC1 | -23.17%
77 | Cc1nccn1-c1cc(CNC(=O)C(C)(C)C)ccn1 | 9.207%
78 | COCC(=O)Nc1ccc(C)cc1-c1nc(C2CC2)no1 | 104.3%
79 | O=C(c1ccc(N2CCCC2)nn1)N1CCCc2cc(F)c(F)cc21 | -2.029%
80 | O=C(CCc1ccsc1)NCC1CCN(Cc2cccs2)CC1 | -16.57%
81 | Cc1cc(-c2cnn(CCNC(=O)C3CC3)c2C2CC2)on1 | 8.757%
82 | CCC(=O)NC1CCCN(C(=O)Nc2cccc(COC(C)C)c2)C1 (stereo not drawn) | -15.38%
83 | O=S(=O)(c1ccc2c(c1)OCCO2)N1CCc2ccccc2C1 | 119.9%
84 | CCN(CC)S(=O)(=O)N1CCCC(c2ccc(C(=O)O)cc2)C1 (stereo not drawn) | -2.613%
85 | Cc1nn(C)c(C)c1C1COCCN1C(=O)CSC(C)(C)C (stereo not drawn) | -11.83%
86 | Cc1cccc(CN2C(=O)CCC23CCN(Cc2ccoc2)CC3)n1 | 102.5%
87 | CCOC(=O)C1(Cc2cccc(Cl)c2)CCCN(Cc2ncc[nH]2)C1 (stereo not drawn) | -2.445%
88 | CN(CC1CCCCO1)c1nc(-c2cccnc2)nc2c1CCNC2 (stereo not drawn) | -24.82%
89 | N#CC(NC(=O)CCCOc1cccnc1)c1ccccc1Cl (stereo not drawn) | 111.5%
90 | Nc1cc(CCC2CN(Cc3cccc(C(=O)O)c3)CCO2)ccn1 (stereo not drawn) | 106.3%
91 | O=C(c1ccc(Br)o1)N1CCN(Cc2ccc(OC(F)(F)F)cc2)CC1 | -3.633%
92 | CC(C)c1nccn1-c1cncc(C2CCCN(C3CCCC3)C2)n1 (stereo not drawn) | 108%
93 | O=C(O)C(F)(F)F.O=C(c1ccco1)N1CCc2ncnc(Oc3cccnc3)c2CC1 | 1.407%
94 | O=C(NCC1CCCO1)c1cc(-c2cccnc2)c2cnccc2n1 (stereo not drawn) | 70.74%
95 | CN1C(=O)CO[C@H](c2ccc(NC(=O)c3cccnc3)cc2)[C@H]1CO | -10.51%
96 | CNC(=O)[C@@H](c1ccccc1OC)N1CCC[C@H]1C(=O)NC(C)(C)C.Cl | 1.665%
97 | O=C(CCc1cscn1)NS(=O)(=O)c1ccc2c(c1)CCC2 | 0.3885%
98 | Cl.Cn1ncc2c1CCCC2NCc1ccc(Br)s1 (stereo not drawn) | -6.912%
